Reference: PubChem BioAssay AID1894 (NMMLSC, 2009)
The whole screen tested about 5,900 compounds, of which about 100 (1.7%) were called active.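 The calls were made as follows: active = binding response below 72% of control, or above a set upper limit, though filed actives all read lower; inactive = the rest.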 Only a selection was taken, and actives are over-represented in it overall.

Target: Mitogen-activated protein kinase kinase kinase 3 (Homo sapiens) (UniProt Q99759)
Assay: blockers of MEK5-MEKK3 PB1 association – biochemical, bead multiplex flow cytometry, single concentration, wildtype, confirmation (AID 1894);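 also: 100% = DMSO only wells and 0% = binding blocked by excess unlabeled MEK5; lower values mean stronger disruption of MEK5 binding to MEKK3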
Details: Alexa488-MEK5 binding to MEKK3, at 10 µM, active compounds read low

Chain of Mitogen-activated protein kinase kinase kinase 3 (Homo sapiens) (Q99759 whole entry, looked up): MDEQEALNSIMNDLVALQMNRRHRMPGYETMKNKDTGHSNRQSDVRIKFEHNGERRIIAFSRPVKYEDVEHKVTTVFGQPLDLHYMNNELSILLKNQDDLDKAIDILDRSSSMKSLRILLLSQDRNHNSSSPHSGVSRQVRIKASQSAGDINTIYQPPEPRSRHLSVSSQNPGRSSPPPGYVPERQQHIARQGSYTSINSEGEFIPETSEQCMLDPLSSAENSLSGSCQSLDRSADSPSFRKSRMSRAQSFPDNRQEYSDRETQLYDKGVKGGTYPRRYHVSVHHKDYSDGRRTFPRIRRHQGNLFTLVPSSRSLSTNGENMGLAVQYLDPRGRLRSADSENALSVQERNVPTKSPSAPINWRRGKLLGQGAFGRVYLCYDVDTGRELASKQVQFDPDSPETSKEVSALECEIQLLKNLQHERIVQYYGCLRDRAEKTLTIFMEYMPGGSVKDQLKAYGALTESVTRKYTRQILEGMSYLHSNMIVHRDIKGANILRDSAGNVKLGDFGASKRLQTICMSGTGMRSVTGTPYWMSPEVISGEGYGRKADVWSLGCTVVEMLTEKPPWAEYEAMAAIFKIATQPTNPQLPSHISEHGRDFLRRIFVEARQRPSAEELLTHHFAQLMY

Binding response (% of control), inactive:
CN(C)CCCNC(=O)c1cc(C(=O)Cc2ccc(Cl)cc2)c[nH]1 98%, COc1ccccc1N=C(C)C1=C(O)COC1=O 102%, O=C(Nc1cccnc1)c1cc(Cl)ccc1Cl 106%, CC(C)CC(=O)NC(=S)Nc1cc(C(=O)O)ccc1Cl 104%, O=C(c1ccc(Br)o1)N(c1ccccn1)C1CCCCC1 98%, CCOc1cc(C2C(C(=O)OC)=CN(C3CCCC3)C=C2C(=O)OC)cc(Br)c1O 109%, CCOC(=O)Cc1csc(NC(=O)CSc2nc(C)cc(=O)[nH]2)n1 99%, COc1cc2c(cc1OC)CN(C(=O)c1ccc(S(=O)(=O)N3CCCCCC3)cc1)CC2 100%, Cc1ccccc1-c1ccc(Nc2ccc(C(=O)N3CCOCC3)cc2)nn1 102%, Cc1ccc(C(=O)NC(=S)Nc2ccc3[nH]c(=O)[nH]c3c2)cc1C 100%, COc1cc(/C=C2\SC(=S)N(Nc3ncc(C(F)(F)F)cc3Cl)C2=O)cc(OC)c1OC 90%, Cc1ccccc1CCN(CC(=O)NC1CCCCC1)C(=O)c1csnn1 97%, COc1ccc(CNC(=O)C2CCN(S(C)(=O)=O)CC2)cc1 102%, c1ccc(CN2CCC(N=C3NN=C(c4ccc5c(c4)OCCO5)CS3)CC2)cc1 117%, Cc1no[n+]([O-])c1COc1ccccc1/C=C1\NC(=S)NC1=O 101%, Cc1c(S(=O)(=O)NCc2ccccc2)c(=O)n(C)c(=O)n1C 101%, Fc1ccc(-c2ccc(CNCc3ccccn3)o2)cc1Cl 103%, COC(=O)c1c(NC(=O)COC(=O)[C@@H](NS(=O)(=O)c2ccccc2)C(C)C)sc2c1CCC2 102%, COc1ccc(N2CCN(Cc3nnc(-c4ccccc4)o3)CC2)cc1 96%, CCCn1c(=N)n(CC(=O)c2ccc(Cl)c(Cl)c2)c2ccccc21 109%, O=C(NCc1ccccc1Cl)NC(=O)c1csc([N+](=O)[O-])c1 103%, CN(C)CC(O)COc1ccc(C(C)(C)c2ccc(OCC(O)CN(C)C)cc2)cc1 (centres undefined) 111%, CC1(C)Cc2cccc(OCC(=O)N3CCN(c4ccc([N+](=O)[O-])cc4)CC3)c2O1 103%, COc1cccc(Nc2ncccc2C(=O)O)c1 101%
